These results are taken from PubChem BioAssay.

A short description of assay [1]: inhibitors of TNFa-induced NFkB p65 translocation, primary screen, imaging, HUVEC, MLSMR starter and 10KST1 sets (AID 438;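 active = inhibition above 20% together with a positive visual image hit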;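 note: compound added about 3h40 before a 20 min TNFalpha stimulation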;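 for inhibition: signal is the nuclear over cytoplasmic p65 intensity ratio per well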). The conditions noted are these: HUVEC TNFa-induced p65 nuclear translocation; cell count: measured here: nuclei count (cytotoxicity indicator), at 2.08 µM; inhibition: at 2 µM, stronger effect = higher value, 0% TNFa-plus-vehicle, 100% no-TNFa wells.
The nature of assay [2]: inhibitors of mutant huntingtin aggregation, primary screen, imaging, exon1htt(103Q)mCFP cells, high-content imaging (AID 483).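 For nuclei count: percent of the per-plate median nuclei count of sample wells.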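 Note: compound exposure lasted 3 days before fixation.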 The conditions noted are these: exon1htt(103Q)mCFP cell line, aggregate imaging, at 2 µM; inhibition of aggregation: stronger effect = higher value; nuclei count: measured here: cell count, toxicity.
Assay [3] is described as follows: inhibitors of E-selectin induction by TNFa, primary screen, imaging, HUVEC, immunofluorescence, MLSMR starter and 10KST1 sets (AID 487;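 active = visually confirmed hit in the image check and inhibition above 20%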;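 for inhibition: signal is fraction of cell area covered by stained E-selectin grains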;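 for nuclei count: 100% = median nuclei count of all wells on the same plate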). As to conditions: HUVEC TNFalpha-induced E-selectin immunofluorescence imaging, at 2 µM; inhibition: stronger effect = higher value; nuclei count: measured here: cell number, toxicity.
The target of assay [4] is Voltage-gated potassium channel subunit beta-2 (Rattus norvegicus) (UniProt P62483). As to the kind of experiment: KvBeta enzyme negative modulators, primary screen, biochemical, NADPH fluorescence (AID 622;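 active = fluorescence slope higher than the sample average by over 3 SD, cut at about -0.22 in these data, passing the limit was not always enough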;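 note: slope of raw intensity against log time taken from 70 to 1610 s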). The conditions noted are these: recombinant KvBeta, 4-cyanobenzaldehyde reduction, at 10 µM, stronger effect = higher value.
Chain of Voltage-gated potassium channel subunit beta-2 (Rattus norvegicus) (P62483 whole entry, looked up): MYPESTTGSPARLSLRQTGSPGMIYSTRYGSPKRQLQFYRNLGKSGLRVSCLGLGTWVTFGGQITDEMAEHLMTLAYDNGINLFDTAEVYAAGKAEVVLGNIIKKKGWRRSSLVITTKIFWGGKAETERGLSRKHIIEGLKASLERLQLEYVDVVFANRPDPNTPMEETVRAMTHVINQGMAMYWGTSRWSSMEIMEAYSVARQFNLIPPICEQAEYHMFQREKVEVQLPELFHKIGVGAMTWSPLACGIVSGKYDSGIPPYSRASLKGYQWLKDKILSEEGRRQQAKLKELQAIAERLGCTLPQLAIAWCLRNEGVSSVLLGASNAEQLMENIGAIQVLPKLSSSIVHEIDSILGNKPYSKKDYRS
Assay [5] has the same target. Kind of assay: KvBeta positive modulators, primary screen, biochemical, NADPH fluorescence (AID 623;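 active = NADPH fluorescence slope more negative than the mean of all samples by about 3 SD, 99.7% confidence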;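 note: fluorescence intensity change per second fitted from 20 to 320 s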). The conditions noted are these: Recombinant KvBeta, NADPH fluorescence decrease slope, 10 min; at 10 µM; stronger effect = lower value.
In assay [6] the target is Alpha-2C adrenergic receptor (Homo sapiens) (UniProt P18825). As to the kind of experiment: modulators of alpha2C/GIRK thallium flux, primary screen, cell-based, HEK293 alpha2C/GIRK1/2 (AID 624;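 active = fluorescence slope after compound addition differing from the mean of all screened samples at 99.7% confidence, in either direction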;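 note: slope of fluorescence ratio to pre-addition baseline per second over 15 to 24 s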). As to conditions: thallium flux BTC fluorescence, at 10 µM, actives lie on both sides.
Chain of Alpha-2C adrenergic receptor (Homo sapiens) (P18825 whole entry, looked up): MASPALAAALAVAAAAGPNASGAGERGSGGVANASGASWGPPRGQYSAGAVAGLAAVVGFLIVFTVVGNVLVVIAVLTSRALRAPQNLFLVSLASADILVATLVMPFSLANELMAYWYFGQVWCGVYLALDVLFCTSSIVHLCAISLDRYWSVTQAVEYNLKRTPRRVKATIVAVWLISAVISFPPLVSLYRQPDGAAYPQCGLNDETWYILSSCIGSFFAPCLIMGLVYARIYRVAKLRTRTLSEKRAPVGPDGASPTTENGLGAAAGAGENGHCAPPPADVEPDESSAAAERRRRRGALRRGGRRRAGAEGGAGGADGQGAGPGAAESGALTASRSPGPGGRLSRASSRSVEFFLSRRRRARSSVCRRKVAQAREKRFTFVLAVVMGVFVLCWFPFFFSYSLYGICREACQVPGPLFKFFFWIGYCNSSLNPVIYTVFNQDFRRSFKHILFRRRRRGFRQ
Assay [7] in a line: inhibitors of Sendai virus-induced IRF3 signaling, primary screen, TLR/RLR signaling modifier project, cell-based, Sendai virus stimulus, luciferase, 10K MLSCN set (AID 602276;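 active = inhibition at or above 50% at 10 µM; inactive = inhibition below 50%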;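 note: firefly luciferase from ISG56 promoter only with Renilla not read in this screen; 0% = Sendai virus plus DMSO and 100% = medium plus DMSO without virus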). As to conditions: HEK293 RL24 IRF3 luciferase reporter, at 10 µM, stronger effect = higher value. On the technique in general: In a reporter assay the amount or activity of a reporter protein is the signal.
Assay [8] in a line: inhibitors of poly I:C-induced TLR3 signaling, primary screen, cell-based, poly I:C stimulus, luciferase, 10K MLSCN set (AID 602277;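 active = inhibition of the reporter signal at or above 50%; inactive = inhibition below 50%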). The conditions noted are these: HEK293-TLR3 RL24 IRF3 luciferase reporter, at 10 µM, stronger effect = higher value.

Structures are written as SMILES. Activity calls are given as the source filed them.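 Rule for the calls, unless noted: active = visual image review flags a hit and inhibition of aggregation exceeds 20%; inconclusive = visual hit but inhibition at or below 20%; inactive = no hit on visual image review.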

Regarding `CCN1CCN(S(=O)(=O)Cc2ccccc2)CC1`, the cell count in assay [1] was 426. Further, the inhibition – broadly, the relative decrease from the control value, in per cent – was -2.4% (inactive) in assay [1], -78.4% (inactive) in assay [3], -13.3% (inactive) in assay [7] and -9.78% (inactive) in assay [8]. Further, the inhibition of aggregation in assay [2] is 23.9% (inactive). The nuclei count in assay [2] was determined as 32.2%; in assay [3] it was 106%. In assay [4], the fluorescence slope is -0.607 (inactive). The NADPH fluorescence slope in assay [5] is -2.9e-05 (inactive). Besides, the slope in assay [6] was 0.00543 (inactive).
As to `COc1ccc(-n2ccnc2SCC(=O)NCc2ccc3c(c2)OCO3)cc1`, the cell count in assay [1] came out at 495. Also, the inhibition in assay [1] was 0.2% (inactive); in assay [3], -80% (inactive); in assay [7], 11.9% (inactive); in assay [8], 32.1% (inactive). In assay [2], the inhibition of aggregation is -17.1% (inactive). The nuclei count in assay [2] was determined as 110%; in assay [3] it was 123%. In addition, the fluorescence slope in assay [4] was -0.596 (inactive). Moreover, the NADPH fluorescence slope in assay [5] is -2.8e-06 (inactive). Also, in assay [6], the slope is 0.006 (inactive).
As to `CCOC(=O)N1CCC2(O)CCCCC2C1c1ccc(F)cc1` (centres undefined), the cell count in assay [1] came to 450. Moreover, the inhibition in assay [1] was -1.7% (inactive); in assay [3], -73.3% (inactive); in assay [7], 14.6% (inactive); in assay [8], 22.6% (inactive). Also, the inhibition of aggregation in assay [2] was -11.2% (inactive). Besides, the figures for the nuclei count in assay [2] and in assay [3] were 108% and 109%, respectively. Moreover, the fluorescence slope in assay [4] is -0.439 (inactive). Besides, in assay [5], the NADPH fluorescence slope was 1.9e-05 (inactive). Moreover, the slope in assay [6] was 0.00629 (inactive).
Turning to `CCCCCc1c(O)nc(SCC(=O)NCC2CCCO2)[nH]c1=O` (centres undefined), the cell count in assay [1] amounted to 579. In addition, the inhibition in assay [1] is 7.7% (inactive); in assay [3], -51.3% (inactive); in assay [7] it was 3.21% (inactive); in assay [8], 1.9% (inactive). The inhibition of aggregation in assay [2] is -2.5% (inactive). The nuclei count in assay [2] was 108%; in assay [3], 111%. For the same compound, the fluorescence slope in assay [4] is -0.417 (inactive). The NADPH fluorescence slope in assay [5] is 3.1e-05 (inactive). Moreover, in assay [6], the slope is 0.00681 (inactive).
`COc1ccccc1Nc1nc2ccccc2[nH]1`: the cell count in assay [1] amounted to 654. For the same compound, the inhibition in assay [1] was 4.7% (inactive); in assay [3], -12.4% (inactive); in assay [7], -19.5% (inactive); in assay [8], -54.9% (inactive). Moreover, the inhibition of aggregation in assay [2] is 4.6% (inactive). Further, the figures for the nuclei count in assay [2] and in assay [3] were 94.6% and 96.8%, respectively. Further, the fluorescence slope in assay [4] was -0.427 (inactive). Moreover, the NADPH fluorescence slope in assay [5] was -3.7e-06 (inactive). For the same compound, the slope in assay [6] was 0.00559 (inactive).
As for `CCN1CCN(c2ncnc3c2cnn3-c2ccc(C)cc2C)CC1`, the cell count in assay [1] was determined as 561. Moreover, the inhibition in assay [1] was 1.3% (inactive); in assay [3], 1.5% (inactive); in assay [7] it was 10.8% (inactive); in assay [8], 18.9% (inactive). In addition, the inhibition of aggregation in assay [2] was -28.5% (inactive). Besides, the nuclei count in assay [2] worked out at 94.2%; in assay [3] it was 112%. In assay [4], the fluorescence slope is -0.538 (inactive). Besides, the NADPH fluorescence slope in assay [5] is -1.4e-05 (inactive). Further, in assay [6], the slope is 0.00772 (inactive).
As for `Cc1ccc(-n2ncc3c(=O)[nH]c(SCC(=O)N4CCN(c5ccccc5)CC4)nc32)cc1`, the cell count in assay [1] came out at 229. Also, the inhibition in assay [1] is -8.5% (inactive); in assay [3] it was -22.6% (inactive); in assay [7] it was 9.1% (inactive); in assay [8], 23.7% (inactive). For the same compound, the inhibition of aggregation in assay [2] was 12.5% (inactive). For the same compound, the values for the nuclei count in assay [2] and in assay [3] were 93.6% and 118%, respectively. Also, the fluorescence slope in assay [4] was -0.358 (inactive). Moreover, the NADPH fluorescence slope in assay [5] was -1.3e-05 (inactive). In addition, the slope in assay [6] is 0.00346 (inactive).
Take `CCC(C(=O)OCC(=O)Nc1c(C)n(C)n(-c2ccccc2)c1=O)c1ccccc1` (centres undefined): in assay [1], the cell count amounted to 640. Also, the inhibition in assay [1] was 6.8% (inactive); in assay [3] it was -53% (inactive); in assay [7] it was 7.71% (inactive); in assay [8], 15.4% (inactive). In assay [2], the inhibition of aggregation was 5.9% (inactive). Further, the figures for the nuclei count in assay [2] and in assay [3] were 89.5% and 122%, respectively. Moreover, the fluorescence slope in assay [4] is -0.539 (inactive). Moreover, the NADPH fluorescence slope in assay [5] was 5.3e-06 (inactive). Also, the slope in assay [6] is 0.00674 (inactive).
Turning to `CC(=O)Nc1ccc(N=Cc2ccc[nH]2)cc1`, in assay [1], the cell count was found to be 362. Moreover, the inhibition is 3.4% (inactive) in assay [1], 9.1% (inactive) in assay [3], 9.12% (inactive) in assay [7] and -21% (inactive) in assay [8]. Moreover, the inhibition of aggregation in assay [2] is -8.9% (inactive). In addition, the nuclei count in assay [2] was 108%; in assay [3] it was 99.4%. The fluorescence slope in assay [4] is -0.264 (inactive). In assay [5], the NADPH fluorescence slope was -1.6e-05 (inactive). The slope in assay [6] is 0.00576 (inactive).
As to `COc1ccc(OCC(=O)N2CCN(C(=O)Cc3ccccc3)CC2)cc1`, the cell count in assay [1] amounted to 616. Besides, the inhibition is -22.3% (inactive) in assay [1], -14.3% (inactive) in assay [3], -10.1% (inactive) in assay [7] and -7.66% (inactive) in assay [8]. The inhibition of aggregation in assay [2] is -1.4% (inactive). Moreover, the figures for the nuclei count in assay [2] and in assay [3] were 106% and 101%, respectively. Moreover, the fluorescence slope in assay [4] was -0.517 (inactive). The NADPH fluorescence slope in assay [5] was -4.7e-05 (inactive). Besides, in assay [6], the slope was 0.00449 (inactive).
Turning to `COc1ccccc1NC(=O)CSc1nnc(-c2ccncc2)n1CC1CCCO1` (centres undefined), the cell count in assay [1] stood at 626. Also, the inhibition was 20.6% (inactive) in assay [1], 25.2% (inactive) in assay [3], 14.4% (inactive) in assay [7] and 98.5% (active) in assay [8]. Moreover, the inhibition of aggregation in assay [2] is -8.1% (inactive). Further, the results for the nuclei count in assay [2] and in assay [3] were 92.8% and 100%, respectively. For the same compound, the fluorescence slope in assay [4] is -0.462 (inactive). For the same compound, the NADPH fluorescence slope in assay [5] was -1.1e-06 (inactive). Besides, the slope in assay [6] was 0.00619 (inactive).
On to `Cc1cc(NC(=O)CCC(=O)N(CC(=O)NC2CCCC2)Cc2ccc(F)cc2)no1`, for which the cell count in assay [1] came to 402. Further, the inhibition in assay [1] is 0.8% (inactive); in assay [3] it was -48.3% (inactive); in assay [7], 14.9% (inactive); in assay [8], 13.1% (inactive). Besides, the inhibition of aggregation in assay [2] was -35.1% (inactive). The nuclei count in assay [2] was 103%; in assay [3], 122%. Moreover, the fluorescence slope in assay [4] was -0.421 (inactive). In addition, in assay [5], the NADPH fluorescence slope is -3.6e-05 (inactive). Besides, the slope in assay [6] was 0.00498 (inactive).
Regarding `CC(=O)C1=C(C)NC(SCSc2ccccc2)=C(C#N)C1c1cccnc1` (centres undefined), in assay [1], the cell count was 472. For the same compound, the inhibition in assay [1] was -0.5% (inactive); in assay [3], -33% (inactive); in assay [7], 1.86% (inactive); in assay [8], 0.63% (inactive). The inhibition of aggregation in assay [2] was -6.8% (inactive). The nuclei count in assay [2] was determined as 87.9%; in assay [3], 121%. In addition, in assay [4], the fluorescence slope is -0.475 (inactive). In assay [5], the NADPH fluorescence slope was -3e-05 (inactive). Further, the slope in assay [6] was 0.00661 (inactive).
For `Cc1ccc(N2CCN(C(=S)c3ccc(N(C)C)cc3)CC2)cc1`, in assay [1], the cell count came to 411. For the same compound, the inhibition was -38.4% (inactive) in assay [1], -90.7% (inactive) in assay [3], -12.6% (inactive) in assay [7] and -63.7% (inactive) in assay [8]. Moreover, the inhibition of aggregation in assay [2] was -2.2% (inactive). Further, the nuclei count was 85.8% in assay [2] and 98.3% in assay [3]. In addition, the fluorescence slope in assay [4] is -0.595 (inactive). The NADPH fluorescence slope in assay [5] was -2.7e-05 (inactive). Moreover, the slope in assay [6] was 0.00418 (inactive).
